In the library only some 3% were active in any assay of this set; here they are far more common.
PfHsp90 set2 – reduces growth (ATP signal) of yeast expressing P. falciparum Hsp90 | S. cerevisiae expressing PfHsp90, BacTiter-Glo ATP, 48 h; yeast lacking PDR1 and PDR3 efflux regulators | AID 504621 | 310,000 compounds, 0.32% hits | inhibition, % at 9.4 µM;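 active = every replicate shows inhibition above about 80%, whatever the replicate mean, limit read from the data; inconclusive = mean inhibition reaches the set limit but some replicate falls short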;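 note: 0% = DMSO neutral controls and 100% = 20 µM radicicol positive controls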
esBAF inh – SWI/SNF esBAF complex inhibition. mouse ES cells, Bmi1-luciferase knock-in reporter, 24 h; 100% = twice the neutral-well signal. reporter increase, % at 12.5 µM. 350,000 compounds, 2% hits. AID 602393; in the data active = activation above about 40%; inconclusive = no clear call, values can overlap the other calls;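 note: 0% = median of the plate's neutral control wells and 100% = double that signal; a rise in the Bmi1 reporter signal indicates esBAF inhibition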
N-glyco inh – blocks N-linked glycosylation in D54 reporter cells; D54 ERlucT glycosylation luciferase reporter, 24 h; percent of 100 nM tunicamycin response; reporter increase, % at 12.5 µM; 360,000 compounds, 0.23% hits;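 active = mean luciferase reporter signal, scaled so untreated is 0 and the glycosylation-blocking control 100, at or above a set limit in every replicate; inconclusive = mean reaches the limit but not every replicate does; inactive = mean below the limit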;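 note: luciferase carries N-glycosylation sites so blocking glycosylation raises the light; 0% = median of neutral control wells and 100% = median of 100 nM tunicamycin wells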
Vif imaging – HIV Vif inhibition | HEK293T cells, Vif self-association by quenched fluorescence, imaging, 24 h | inhibition, % at 7.49 µM | 340,000 compounds, 0.35% hits | AID 602346; in the data active = inhibition above about 50%, passing the limit was not always enough; inconclusive = no clear call, values can overlap the other calls; inactive = below about 31%
Wnt act – Wnt/beta-catenin pathway activation. Wnt/beta-catenin reporter cell assay, activator, plate reader. activation, % at 9.35 µM. 300,000 compounds, 1.2% hits. AID 743398; in the data active = activation above about 30%, passing the limit was not always enough; inconclusive = no clear call, values can overlap the other calls;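 note: 0% = neutral control wells and 100% = positive control wells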
MITF TRPM1 HTS – MITF TRPM1 promoter activation in melanoma cells. SK-MEL-5 TRPM1-promoter luciferase, 24 h; % of positive control, neutral wells = 0. activation, % at 12.5 µM. AID 588334. 300,000 compounds, 0.75% hits;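 active = mean activation of at least 80% with every replicate also reaching 80%; inconclusive = mean reaches 80% but some replicate falls short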;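 note: 0% = neutral control wells and 100% = parthenolide positive control wells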
esBAF Ring1 qPCR – de-represses Ring1 in mouse ESCs, confirming esBAF inhibition. fold change at 33 µM. 550 tested, under 10 active. mouse ESC E14, Ring1 mRNA RT-qPCR fold change. shares compounds with esBAF inh;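 active = Ring1 gene expression raised more than 2-fold over untreated cells in both replicates at either tested dose; inconclusive = only one replicate above 2-fold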;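 note: Ring1 transcript normalised to actin housekeeping signal by TaqMan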
esBAF Fgf4 qPCR – confirmation of esBAF inhibitors: Fgf4 repression in mouse ESCs | shares compounds with esBAF inh | mouse ESC E14, Fgf4 mRNA qPCR fold change; active compounds read low | Fgf4 expression fold change at 33 µM | 550 compounds, 4% hits;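 active = Fgf4 expression under 0.8 fold of control in both repeat measurements at one or both tested doses; inconclusive = under 0.8 fold in just a single repeat measurement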;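 note: Fgf4 transcript normalised to actin in duplex TaqMan qPCR; cells exposed to compound for 24 h before lysis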
Bmi1 derepress – esBAF inhibition confirmed by Bmi1 de-repression | 550 tested, under 10 active | fold change at 33 µM | AID 743180 | shares compounds with esBAF inh | mouse ESE14 ES cells, Bmi1 mRNA qPCR fold; active compounds read high;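 active = Bmi1 expression fold change above 6 at either tested concentration, seen in replicate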;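 note: higher fold means more Bmi1 de-repression and stronger esBAF inhibition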
A549 tox SP – A549 cell cytotoxicity; plate reader; cell viability change % (negative = cytotoxic), % at 25 µM, hits read low; shares compounds with esBAF inh; 550 tested, under 10 active; call rule not given here
HepG2 cytotox SP – cytotoxicity in HepG2 cells. AID 743189. activity change, negative = inhibition, % at 25 µM. 550 compounds, 4% hits. plate reader; active compounds read low. shares compounds with esBAF inh; in the data active = activity change below about -50%
HEK293 tox SP – HEK293 cell cytotoxicity at single point; shares compounds with esBAF inh; plate reader; activity change, negative = inhibition, % at 25 µM, hits read low; 550 compounds, 3% hits; AID 743190; in the data active = activity change below about -38%, passing the limit was not always enough
* marks the source's active call; other numbers are inactive results; ? = inconclusive; . = not tested or not shown.

SMILES | PfHsp90 set2 | esBAF inh | N-glyco inh | Vif imaging | Wnt act | MITF TRPM1 HTS | esBAF Ring1 qPCR | esBAF Fgf4 qPCR | Bmi1 derepress | A549 tox SP | HepG2 cytotox SP | HEK293 tox SP
O=C(CC(SCCO)c1ccc(F)cc1)c1ccco1 (stereo unspecified) | 3.0 | 0.8 | 4.7 | 0.4 | . | 10.0 | . | . | . | . | . | .
CC(C)(C)NC[C@@H](O)COc1cccc2c1CCCC2=O | 5.4 | -0.3 | 1.1 | -1.2 | 0.7 | -4.2 | . | . | . | . | . | .
Cc1csc(N/N=C/c2ccccc2F)n1 | -29.0 | 62.1* | -5.3 | -3.1 | 10.9 | 49.3 | 0.996 | 0.937 | 1.55 | -5.7 | -57.4* | -1.8
COc1ccc(C/C(N)=N/OC(=O)c2cccs2)cc1 | -36.1 | . | 1.7 | -1.0 | 0.9 | 6.3 | . | . | . | . | . | .
CCC(=O)N1CCN(c2ccc(NC(=O)c3ccc4c(c3)OCO4)cc2)CC1 | . | 3.4 | -1.2 | 0.8 | . | . | . | . | . | . | . | .
O=C(Nc1ccc(N2CCCC2)cc1)c1cc(Cl)ccc1Cl | -3.4 | 1.4 | 1.1 | 3.5 | -4.7 | 1.7 | . | . | . | . | . | .
CCn1cnc2c(NCCc3cccnc3)nc(C#N)nc21 | . | . | -1.4 | . | -1.6 | 3.7 | . | . | . | . | . | .
Cn1ccc(C(=O)OCC(=O)Nc2ccccc2)n1 | -7.0 | -1.6 | 1.6 | -1.1 | -0.1 | -14.1 | . | . | . | . | . | .
Cc1cc(Cl)ccc1OCc1nnc(-c2ccccc2C)o1 | 20.1 | 98.9* | -1.7 | -0.9 | 40.6* | 115.6* | 0.889 | 0.933 | 1.43 | -10.0 | -24.3 | 3.6
C[C@@H]1CN([C@@H](C)CO)C(=O)c2cccc(NS(=O)(=O)c3ccccc3)c2O[C@@H]1CN(C)Cc1ccc(-c2ccccc2)cc1 | . | 7.1 | . | . | . | . | . | . | . | . | . | .
CC1(C(=O)NS(=O)(=O)c2ccc(C#N)cc2)CCN1C(=O)C1CCCCC1 (stereo unspecified) | . | -3.0 | 0.1 | -6.2 | -2.2 | . | . | . | . | . | . | .
COc1ccc(CCC(=O)N2CCc3ccccc32)cc1 | -6.9 | 62.8* | -0.4 | -1.7 | 20.3 | . | 1.09 | 0.907 | 1.39 | -4.6 | -1.6 | -11.2
Cc1ccn2c(CC(C)(C)C)c(-c3ccc(F)cc3)nc2c1 | . | 65.1* | -6.8 | -2.2 | 55.3* | . | 1.16 | 0.967 | 2.07 | -10.5 | 3.7 | -2.4
CCCOc1ccccc1N1C(=O)CC(N2CCOCC2)C1=O (stereo unspecified) | 7.9 | 1.3 | 1.4 | -5.8 | -3.3 | -10.7 | . | . | . | . | . | .
C/C(=N\O)c1ccc2c3ccccc3n(C)c2c1 | . | 58.0* | 0.3 | 15.7 | 3.6 | 22.6 | 1.24 | 0.983 | 1.01 | -12.9 | 3.0 | -9.9
CC1CCCC(NC(=O)COC(=O)CCC(=O)c2cccs2)C1C (stereo unspecified) | 0.7 | -1.6 | -0.2 | 16.9 | -1.1 | -8.2 | . | . | . | . | . | .
C=CCNc1nc(NCc2cccc(OC)c2)c2sc(-c3ccccc3)cc2n1 | . | 70.9* | -11.0 | -11.2 | -2.3 | . | 3.7* | 0.3* | 17.3* | -7.5 | -48.0 | -65.9*
CC(=O)c1sc(Nc2ccc(Oc3ccccc3)cc2)nc1C | . | 77.4* | -13.1 | 1.5 | 5.7 | . | 1.16 | 0.999 | 1.81 | -12.1 | -12.7 | -37.5
CC(=O)N1CCN(c2ccc(NC(=O)c3cccc(C)c3)cc2)CC1 | 11.0 | 17.7 | 0.8 | -9.2 | 4.7 | . | . | . | . | . | . | .
CC[C@@H]1C=C(C(=O)O)[C@H](c2ccc(C)cc2)N1S(=O)(=O)c1ccc(C)cc1 | -12.5 | -0.5 | 1.5 | . | 0.3 | -5.1 | . | . | . | . | . | .
CCN(CC)C(=O)OCc1c(-c2ccccc2)ncc2ccccc12 | 9.8 | 105.8* | -4.6 | . | ? | 101.6* | 0.924 | ? | 1.96 | -1.9 | -1.8 | -4.4
Cc1cccc(N2C(=O)CSC2c2cccnc2)c1 (stereo unspecified) | 0.5 | -9.8 | 1.0 | 9.8 | -3.9 | 2.1 | . | . | . | . | . | .
O=C(Oc1ccccc1/C=C\C(=O)c1cc2ccccc2o1)c1cccc(F)c1 | 4.2 | . | 4.4 | 1.9 | . | 10.8 | . | . | . | . | . | .
Clc1ccc(C=NN2CCCCCC2)cc1 | . | 81.8* | -2.4 | 19.7 | ? | 68.7 | 1.26 | 1.1 | 1.71 | -9.1 | -13.8 | -5.2
O=C(N/N=C/c1ccccn1)c1sc2ccccc2c1Cl | -69.9 | 29.7 | ? | 1.6 | -0.2 | . | . | . | . | . | . | .
SMILES | PfHsp90 set2 | esBAF inh | N-glyco inh | Vif imaging | Wnt act | MITF TRPM1 HTS | esBAF Ring1 qPCR | esBAF Fgf4 qPCR | Bmi1 derepress | A549 tox SP | HepG2 cytotox SP | HEK293 tox SP
CCOC(=O)C1=C(CS(=O)(=O)c2ccccc2)NC(=O)NC1c1cc(OC)c(O)c(OC)c1 (stereo unspecified) | -4.4 | 5.5 | 4.2 | 13.6 | 2.7 | 0.1 | . | . | . | . | . | .
Cc1ccc(C(=O)N2CCc3ccccc32)cc1C | -3.7 | 52.2* | -1.6 | -2.1 | 22.2 | . | 1.25 | 0.996 | 1.54 | 9.5 | 19.0 | -6.1
Nc1nc(SCc2ccccc2)cc(SCc2ccccc2)n1 | -10.4 | 65.2* | -1.8 | -0.4 | 39.0* | 54.0 | 1.14 | 1.08 | 1.66 | -12.4 | 1.1 | -3.6
Fc1ccc2nc(-c3ccccc3)ccc2c1 | . | 59.9* | 0.4 | . | 17.9 | . | 1.12 | 0.82 | 1.75 | -4.1 | -58.1* | -6.4
COc1ccc(CNC(=O)c2ccc(N3CCOCC3)c([N+](=O)[O-])c2)cc1 | 20.9 | . | 0.4 | 31.5 | -5.2 | -5.7 | . | . | . | . | . | .
COc1ccc(-c2noc(CCCC(=O)N3CCN(c4cc(C)ccc4C)CC3)n2)cc1 | -0.5 | 62.3* | 0.1 | . | 1.3 | 65.6 | 1.23 | 1.02 | 1.6 | -2.8 | 2.0 | -13.1
COc1ccc(C(=O)C[n+]2cc(Br)cc3ccccc32)cc1[N+](=O)[O-] | 3.5 | 1.1 | 1.5 | -3.5 | -2.0 | -14.1 | . | . | . | . | . | .
Cc1ccc(Nc2cccccc2=O)cc1 | 12.8 | 54.7* | -3.7 | . | 26.2 | ? | 1.13 | 1.08 | 1.77 | -5.4 | -20.9 | -8.7
Cc1csc(Nc2nc(N)c(C(=O)Nc3ccccc3)o2)n1 | 10.1 | 51.9* | 1.0 | 6.8 | 16.7 | 93.4* | 1.51 | 0.952 | 1.77 | 4.9 | 12.7 | -7.9
N/C(=N\OC(=O)C1CCCCC1)c1ccc(Cl)cc1 | -19.4 | 65.3* | 1.6 | -4.3 | 5.2 | 41.0 | 0.968 | 1.03 | 1.62 | -9.6 | -25.1 | -7.3
Cc1ccc(NC(=O)C2CCCN(c3ncccn3)C2)cc1C (stereo unspecified) | -7.4 | 55.1* | 1.5 | -6.6 | 11.2 | 51.8 | 1.2 | 0.928 | 1.61 | -5.9 | -32.2 | -10.2
